Screen size: about 5,500 compounds; about 2,000 (36%) were called active. Another 18% or so got no clear call; they are omitted. Cut-off read from the data, not from the text of the source: active = normalized growth mostly below about 0.91 (no sharp cut-off); inconclusive = no clear call, values can overlap the other calls; inactive = mostly above about 0.92. Some of the results follow.
Assay: chemical genetic growth profiling, strain panel (AID 1159580);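 note: tested at 20 µM; growth read once vehicle control cultures reached saturation at 30 °C; 1 = growth at the plate median or of vehicle wells; lower values mean less growth of the strain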
Settings: growth OD

Measured: normalized growth

COC1=CC(=O)C[C@@H](C)[C@]12Oc1c(Cl)c(OC)cc(OC)c1C2=O
inactive: S. cerevisiae deletion strains, locus YJR075W, strain HOC1, active compounds read low 1.03 | S. cerevisiae deletion strains, locus YKL009W, strain mrt4, active compounds read low 1 | S. cerevisiae deletion strains, locus YKL068W, active compounds read low 0.986 | S. cerevisiae deletion strains, locus YKL085W, strain MDH1 (second series), active compounds read low 0.989 | S. cerevisiae deletion strains, locus YKL085W, strain MDH1, active compounds read low 0.989 | S. cerevisiae deletion strains, locus YKL160W, strain elf1, active compounds read low 1.02 | S. cerevisiae deletion strains, locus YKL190W, strain CNB1, active compounds read low 1 | S. cerevisiae deletion strains, locus YKR001C, strain vps1, active compounds read low 0.995 | S. cerevisiae deletion strains, locus YKR026C, strain gcn3, active compounds read low 0.979 | S. cerevisiae deletion strains, locus YKR091W, strain srl3, active compounds read low 0.989 | S. cerevisiae deletion strains, locus YLL001W, strain dnm1, active compounds read low 0.984 | S. cerevisiae deletion strains, locus YLL026W, active compounds read low 0.984 | S. cerevisiae deletion strains, locus YLL041C, strain sdh2, active compounds read low 0.996 | S. cerevisiae deletion strains, locus YLR027C, strain aat2, active compounds read low 0.993 | S. cerevisiae deletion strains, locus YLR039C, strain RIC1, active compounds read low 0.983 | S. cerevisiae deletion strains, locus YLR058C, strain SHM2, active compounds read low 0.996 | S. cerevisiae deletion strains, locus YLR102C, strain apc9, active compounds read low 1 | S. cerevisiae deletion strains, locus YLR113W, strain HOG1, active compounds read low 1 | S. cerevisiae deletion strains, locus YLR221C, strain rsa3, active compounds read low 0.956 | S. cerevisiae deletion strains, locus YLR258W, strain gsy2, active compounds read low 0.982 | S. cerevisiae deletion strains, locus YLR262C, strain YPT6 (second series), active compounds read low 0.967 | S. cerevisiae deletion strains, locus YLR262C, strain YPT6, active compounds read low 0.936 | S. cerevisiae deletion strains, locus YLR268W, strain sec22, active compounds read low 0.994 | S. cerevisiae deletion strains, locus YLR320W, strain mms22, active compounds read low 0.982 | S. cerevisiae deletion strains, locus YLR330W, strain CHS5, active compounds read low 0.994 | S. cerevisiae deletion strains, locus YLR342W, strain FKS1 (second series), active compounds read low 0.979 | S. cerevisiae deletion strains, locus YLR342W, strain FKS1, active compounds read low 0.972 | S. cerevisiae deletion strains, locus YLR357W, strain rsc2, active compounds read low 1.01 | S. cerevisiae deletion strains, locus YLR370C, strain arc18, active compounds read low 0.943 | S. cerevisiae deletion strains, locus YLR371W, strain rom2, active compounds read low 0.987 | S. cerevisiae deletion strains, locus YLR384C, strain iki3, active compounds read low 0.993 | S. cerevisiae deletion strains, locus YLR418C, strain cdc73, active compounds read low 0.987 | S. cerevisiae deletion strains, locus YML016C, strain PPZ1, active compounds read low 0.991 | S. cerevisiae deletion strains, locus YML032C, strain rad52, active compounds read low 0.986 | S. cerevisiae deletion strains, locus YML120C, strain ndi1, active compounds read low 0.951 | S. cerevisiae deletion strains, locus YML124C, strain tub3, active compounds read low 0.99 | S. cerevisiae deletion strains, locus YMR058W, strain fet3, active compounds read low 0.999 | S. cerevisiae deletion strains, locus YMR078C, strain ctf18, active compounds read low 0.987 | S. cerevisiae deletion strains, locus YMR125W, strain sto1, active compounds read low 0.988 | S. cerevisiae deletion strains, locus YMR129W, active compounds read low 0.983 | S. cerevisiae deletion strains, locus YMR205C, strain PFK2, active compounds read low 1.01 | S. cerevisiae deletion strains, locus YMR223W, strain ubp8, active compounds read low 0.988 | S. cerevisiae deletion strains, locus YMR231W, strain pep5, active compounds read low 0.991 | S. cerevisiae deletion strains, locus YMR263W, strain SAP30, active compounds read low 1.01 | S. cerevisiae deletion strains, locus YMR307W, strain GAS1, active compounds read low 0.847 | S. cerevisiae deletion strains, locus YNL067W, strain RPL9B, active compounds read low 1.04 | S. cerevisiae deletion strains, locus YNL071W, strain lat1, active compounds read low 0.992 | S. cerevisiae deletion strains, locus YNL128W, strain TEP1, active compounds read low 1 | S. cerevisiae deletion strains, locus YNL153C, strain GIM3, active compounds read low 1.04 | S. cerevisiae deletion strains, locus YNL183C, strain NPR1, active compounds read low 0.958 | S. cerevisiae deletion strains, locus YNL209W, strain ssb2, active compounds read low 0.984 | S. cerevisiae deletion strains, locus YNL233W, strain BNI4, active compounds read low 1.06 | S. cerevisiae deletion strains, locus YNL248C, strain rpa49, active compounds read low 1.05 | S. cerevisiae deletion strains, locus YNL250W, strain rad50, active compounds read low 1 | S. cerevisiae deletion strains, locus YNL271C, strain bni1, active compounds read low 0.99 | S. cerevisiae deletion strains, locus YNL298W, strain CLA4, active compounds read low 0.995 | S. cerevisiae deletion strains, locus YNL307C, strain MCK1, active compounds read low 1 | S. cerevisiae deletion strains, locus YNL322C, strain KRE1 (second series), active compounds read low 0.991 | S. cerevisiae deletion strains, locus YNL322C, strain KRE1, active compounds read low 1 | S. cerevisiae deletion strains, locus YNR049C, strain mso1, active compounds read low 0.98 | S. cerevisiae deletion strains, locus YNR052C, strain pop2, active compounds read low 0.999 | S. cerevisiae deletion strains, locus YOL006C, strain TOP1, active compounds read low 1.11 | S. cerevisiae deletion strains, locus YOL012C, strain htz1 0.916 | S. cerevisiae deletion strains, locus YOL147C, strain pex11, active compounds read low 0.993 | S. cerevisiae deletion strains, locus YOR001W, strain rrp6, active compounds read low 0.967 | S. cerevisiae deletion strains, locus YOR061W, strain CKA2, active compounds read low 0.968 | S. cerevisiae deletion strains, locus YOR069W, strain VPS5, active compounds read low 0.993 | S. cerevisiae deletion strains, locus YOR070C, strain gyp1, active compounds read low 0.977 | S. cerevisiae deletion strains, locus YOR080W, strain dia2, active compounds read low 0.982 | S. cerevisiae deletion strains, locus YOR083W, strain WHI5, active compounds read low 1.02 | S. cerevisiae deletion strains, locus YOR106W, strain vam3, active compounds read low 1 | S. cerevisiae deletion strains, locus YOR136W, strain idh2, active compounds read low 1 | S. cerevisiae deletion strains, locus YOR144C, strain elg1, active compounds read low 0.988 | S. cerevisiae deletion strains, locus YOR184W, strain ser1, active compounds read low 0.991 | S. cerevisiae deletion strains, locus YOR231W, strain MKK1, active compounds read low 1.01 | S. cerevisiae deletion strains, locus YOR265W, strain rbl2, active compounds read low 0.978 | S. cerevisiae deletion strains, locus YOR270C, strain vph1, active compounds read low 0.952 | S. cerevisiae deletion strains, locus YOR290C, strain snf2, active compounds read low 1.03 | S. cerevisiae deletion strains, locus YOR316C, strain cot1, active compounds read low 0.992 | S. cerevisiae deletion strains, locus YPL051W, strain arl3, active compounds read low 1.02 | S. cerevisiae deletion strains, locus YPL055C, strain LGE1, active compounds read low 0.985 | S. cerevisiae deletion strains, locus YPL078C, strain atp4, active compounds read low 1.03 | S. cerevisiae deletion strains, locus YPL106C, strain sse1, active compounds read low 0.964 | S. cerevisiae deletion strains, locus YPL240C, strain hsp82, active compounds read low 0.988 | S. cerevisiae deletion strains, locus YPL241C, strain CIN2, active compounds read low 0.992 | S. cerevisiae deletion strains, locus YPL256C, strain CLN2, active compounds read low 0.985 | S. cerevisiae deletion strains, locus YPR119W, strain clb2, active compounds read low 0.99 | S. cerevisiae deletion strains, locus YPR141C, strain kar3, active compounds read low 0.978 | S. cerevisiae deletion strains, locus YPR163C, strain tif3, active compounds read low 0.98 | S. cerevisiae deletion strains, locus YPR167C, strain met16, active compounds read low 0.99 | S. cerevisiae deletion strains, strain wtn01, active compounds read low 0.998 | S. cerevisiae strains, strain wild type, active compounds read low 0.988

Source: PubChem BioAssay AID1159580 (chemical genetic matrix, 2015)
